This note sets out measurements from paper PMC10726135, “HNF4α isoforms regulate the circadian balance between carbohydrate and lipid metabolism in the liver”.

The full ranking holds about 18,000 sequences; the median of “log2 normalized intensity” is about 0.39, and the highest 2% start at about 6.6. This is one part of a sample in which the highest values are shown more often than they occur.

The target in this assay is T1, HNF4alpha2 (COS-7 nuclear extract) (Homo sapiens, UniProt P41235 1-474).
T1 sequence: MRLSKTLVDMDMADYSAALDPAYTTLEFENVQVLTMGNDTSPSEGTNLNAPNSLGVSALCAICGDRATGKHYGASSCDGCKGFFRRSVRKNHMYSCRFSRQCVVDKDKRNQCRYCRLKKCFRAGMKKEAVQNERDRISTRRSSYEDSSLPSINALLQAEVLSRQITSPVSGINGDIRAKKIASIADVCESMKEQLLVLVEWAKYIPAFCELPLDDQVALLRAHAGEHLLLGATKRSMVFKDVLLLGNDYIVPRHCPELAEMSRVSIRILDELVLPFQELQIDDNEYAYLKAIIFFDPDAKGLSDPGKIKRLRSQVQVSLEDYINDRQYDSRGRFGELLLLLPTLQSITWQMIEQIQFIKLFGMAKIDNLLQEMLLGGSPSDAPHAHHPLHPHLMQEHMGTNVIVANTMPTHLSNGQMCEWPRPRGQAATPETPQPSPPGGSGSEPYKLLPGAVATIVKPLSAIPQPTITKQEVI
The experiment in a line: protein-binding microarray; COS-7 nuclear extract on double-stranded Agilent 4x180k PBM; binding buffer, salt, pH and temperature not given in the material; high values mean tight binding. The conditions noted are these: chain copies: 2; label: 3' end of strand 1 on the slide; dsDNA, one strand shown. Summed up:
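The binding signal is Agilent software's gProcessedSignal after background correction and normalization. Arrays were a custom Agilent SurePrint G3 4x180k design of double-stranded ~60-nt oligonucleotides with ~44,000 test sequences in quadruplicate, probed with nuclear extracts of COS-7 cells transiently expressing a human HNF4α isoform. Scans were made at 2-µm resolution on an Agilent G2565CA scanner.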
As to “CCCTTTGACCTCTGCTTCCTGCTACAGAGCGCCTAGGGAGATTAGAGTATCGGTCGA”, the binding signal was 1.87 log2 normalized intensity. On to “GACATAACACAGGTGACCTTTGCTCCGGTTGCCTAGGGAGATTAGAGTATCGGTCGA”, for which the binding signal amounted to 7.4 log2 normalized intensity. With “ATTTCTAGGTTTGATCTTTGCCCTACAATTGCCTAGGGAGATTAGAGTATCGGTCGA” the figure was 5.51 log2 normalized intensity.

Regarding “AGAACAAACAATGGTTTGGGACAAAGTTTGGCCTAGGGAGATTAGAGTATCGGTCGA”, the binding signal was determined as 0.489 log2 normalized intensity.

Turning to “ACCCCACGGAGCTGCCTCACATGAGCTAGAGCCTAGGGAGATTAGAGTATCGGTCGA”, the binding signal came out at -0.873 log2 normalized intensity. As to “TCATGGCTCACTGCACCTTGACCTCCTGGGGCCTAGGGAGATTAGAGTATCGGTCGA”, the binding signal is 4.99 log2 normalized intensity. With “GGCGTGACCCCCACTGCCTGCCTGCCAACTGCCTAGGGAGATTAGAGTATCGGTCGA” the figure was 2.89 log2 normalized intensity; with “CATTGGACCCTCCCAGCCAAACCCCACTCCGCCTAGGGAGATTAGAGTATCGGTCGA”, 5.01 log2 normalized intensity. For the sequence “GGACTTTGGCCCTCAGCCCAATGTGGTAGGGCCTAGGGAGATTAGAGTATCGGTCGA”, the binding signal amounted to 5.47 log2 normalized intensity. On to “AACATGTAATCATTTGGGACAAAGTTCATCGCCTAGGGAGATTAGAGTATCGGTCGA”, for which the binding signal was determined as 4.11 log2 normalized intensity. For “AGGAGGAGGTTCCTGGAACTCTGACCTTTGGCCTAGGGAGATTAGAGTATCGGTCGA”, the binding signal is 5.97 log2 normalized intensity. To “ACGTTCACGTCTCAAGCTTCAGGAGTCCACGCCTAGGGAGATTAGAGTATCGGTCGA” belongs 2.07 log2 normalized intensity; to “TGGCTGGGCCCTGACCTCAAGTGACCTTTGGCCTAGGGAGATTAGAGTATCGGTCGA”, 7.17 log2 normalized intensity.

With “GGTGAACTTTGAGACTATCCTTGGACCGCAGCCTAGGGAGATTAGAGTATCGGTCGA”, the binding signal came to 2.51 log2 normalized intensity. With “CACACACACACACACACCCCACACACCAAAGCCTAGGGAGATTAGAGTATCGGTCGA” the figure was 3.12 log2 normalized intensity; with “TGCATGCAAAAAGGCTGACCTTTGACTCTCGCCTAGGGAGATTAGAGTATCGGTCGA”, 7.57 log2 normalized intensity; with “GTCAAACTTTGGACCCACTGCAGGATTGGAGCCTAGGGAGATTAGAGTATCGGTCGA”, 3.52 log2 normalized intensity. To “GTGTGCAATTAGAGCAAAGGTTACTGCAGAGCCTAGGGAGATTAGAGTATCGGTCGA” belongs 2.62 log2 normalized intensity; to “GATACAACGGTTCAAAGGACAGACTTTGGAGCCTAGGGAGATTAGAGTATCGGTCGA”, 3.39 log2 normalized intensity; to “TAGACCAGCCAATTCTACTGGAAGTAGGTAGCCTAGGGAGATTAGAGTATCGGTCGA”, 0.854 log2 normalized intensity. To “AGTGAAGGTTCAGTGAAGTAGTGTGTATGAGCCTAGGGAGATTAGAGTATCGGTCGA” belongs 2.27 log2 normalized intensity; to “AGACCTTTGACATCACCTAACTTGTGGCTGGCCTAGGGAGATTAGAGTATCGGTCGA”, 0.674 log2 normalized intensity. For “ACTGTAACCTTTGCCCCCCTGGGCTCAAGCGCCTAGGGAGATTAGAGTATCGGTCGA”, the binding signal amounted to 5.81 log2 normalized intensity. With “GGGATGGACTTTGGCCCTCAGCCCAATGTGGCCTAGGGAGATTAGAGTATCGGTCGA” the figure was 6.2 log2 normalized intensity; with “GGACTTTGGCCTTACTTGGCCTGTTTGCTGGCCTAGGGAGATTAGAGTATCGGTCGA”, 5.51 log2 normalized intensity; with “TTGGACTTTGGTCATCCTTTACTTTCCCAAGCCTAGGGAGATTAGAGTATCGGTCGA”, 5.18 log2 normalized intensity. To “GACCTTTGGACTTGATAGAGTTTAAGTCTTGCCTAGGGAGATTAGAGTATCGGTCGA” belongs 6.99 log2 normalized intensity.

Regarding “GGGCAGCCCGTGTGGGCGGGTGCAGCTTCCGCCTAGGGAGATTAGAGTATCGGTCGA”, the binding signal was -0.675 log2 normalized intensity.

“CAGTCACAGCAGTGGACTTTGACCTTGGCAGCCTAGGGAGATTAGAGTATCGGTCGA”: the binding signal was found to be 10.2 log2 normalized intensity. “CCTTGGGTCTGTAATCTCACAACTCAGAAGGCCTAGGGAGATTAGAGTATCGGTCGA”: the binding signal was determined as 0.23 log2 normalized intensity. Take “GGACTTGGGACTTTCGAGTTAATGCTGGAGGCCTAGGGAGATTAGAGTATCGGTCGA”: the binding signal is 2.54 log2 normalized intensity. Turning to “AATGGTGGGATAGGAGACATGAAGGACATAGCCTAGGGAGATTAGAGTATCGGTCGA”, the binding signal was -0.721 log2 normalized intensity.

Turning to “ATGGCCAGCCTTTGGACTTTGAACTGCAACGCCTAGGGAGATTAGAGTATCGGTCGA”, the binding signal amounted to 9.66 log2 normalized intensity. For “GCAGTGAGGGTGGGTTCAAAGGTCAGAAAAGCCTAGGGAGATTAGAGTATCGGTCGA”, the binding signal was determined as 7.95 log2 normalized intensity. With “TCAGGAGCCCCACAGAGCAAAGGTCATGCAGCCTAGGGAGATTAGAGTATCGGTCGA” the figure was 5.38 log2 normalized intensity. To “CAGCAGACTCAGAAAAATATGTGGACTTCAGCCTAGGGAGATTAGAGTATCGGTCGA” belongs 2.49 log2 normalized intensity; to “TCACCCTCTCCACCCCCATGCAAGTTCCCAGCCTAGGGAGATTAGAGTATCGGTCGA”, 5.26 log2 normalized intensity.

For “AAGTGGTATCCTGCAGTCAGTCTGATTGGTGCCTAGGGAGATTAGAGTATCGGTCGA”, the binding signal was 0.556 log2 normalized intensity. As to “GGTCAGCAATGTGGACTTTGTCCTGTGGGCGCCTAGGGAGATTAGAGTATCGGTCGA”, the binding signal worked out at 7.77 log2 normalized intensity. For “TCTTGACCAGGCAAGCTTGACCTTTGATCCGCCTAGGGAGATTAGAGTATCGGTCGA”, the binding signal came out at 10.2 log2 normalized intensity. With “TGACCTTTGCATTCTTACCCAAGCCCCAAAGCCTAGGGAGATTAGAGTATCGGTCGA” the figure was 3.73 log2 normalized intensity; with “TCTTTGCCCTCTTGGTATCAGCTTTGAGACGCCTAGGGAGATTAGAGTATCGGTCGA”, 1.42 log2 normalized intensity.
